YB-1 expr inh – inhibitors of YB-1 gene expression, primary screen, cell-based, fluorescence. U2OS, qRT-PCR YB-1 vs CDIP delta delta Cp, 16 h; stronger effect = higher value; zero = DMSO, each unit about twofold. delta delta Cp (YB-1 minus CDIP) (concentration not given with the values). 0.37% of 30,000 active. AID 434959, 2010;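 active = delta delta Cp rounded down to an integer at or above 3, about 3 SD of DMSO wells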;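 also: higher means less YB-1 transcript or more CDIP transcript relative to DMSO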
U2OS ROS induce – ROS inducers in U2OS cancer cells, primary screen, cell-based, H2DCF-DA fluorescence. U2OS ROS induction. ROS induction (% of piperlongumine), % at 10 µM. 2% of 46,000 active; in the data active = ROS induction above about 79%, passing the limit was not always enough;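 also: 0% = DMSO vehicle median and 100% = reference compound median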
Numbers without * were called inactive. This is a sample that favours compounds with a hit; in the whole collection about 2.1% have one here.

S=c1nn[nH]n1CCc1ccc(Cl)cc1 was read as U2OS ROS induce 8.7.
`C[C@H](CO)N1C[C@H](C)[C@H](CN(C)Cc2ccc(C(F)(F)F)cc2)Oc2c(NC(=O)c3ccc(-c4nccs4)cc3)cccc2C1=O` gave YB-1 expr inh 0.00569 and U2OS ROS induce 23.8.
`COc1cc2c(cc1OC)CN(C(=O)[C@@H]1[C@H]3C(=O)O[C@H](c4ccccc4)[C@H](c4ccccc4)N3[C@H](c3ccc(O)cc3)[C@@]13C(=O)Nc1ccccc13)CC2` gave YB-1 expr inh 0.261 and U2OS ROS induce 48.1.
`C[C@H]1CN([C@@H](C)CO)C(=O)c2cccc(NC(=O)c3cnccn3)c2O[C@H]1CN(C)Cc1ccc(-c2ccccc2)cc1` gave YB-1 expr inh 0.46 and U2OS ROS induce 42.9.
`C[C@@H]1CCCCO[C@@H](CN(C)C(=O)C2CCCCC2)[C@@H](C)CN([C@H](C)CO)C(=O)c2cc(NS(C)(=O)=O)ccc2O1` gave YB-1 expr inh 0.42 and U2OS ROS induce 90.7*.
Screening CN(C)CCCNC(=O)[C@@]1(c2ccc([N+](=O)[O-])cc2)CC(=O)N(C2CCCCC2)[C@@H]1c1ccc(CO)cc1I returned YB-1 expr inh 0.15 and U2OS ROS induce 30.8.
COC(=O)C(CC#Cc1ccc2c(c1)[C@]1(C(=O)N2)[C@H](C(=O)N2CCCCCCC2)[C@H]2C(=O)O[C@H](c3ccccc3)[C@H](c3ccccc3)N2[C@@H]1c1ccc(OCCO)cc1)C(=O)OC was read as YB-1 expr inh -0.102 and U2OS ROS induce 103.9*.
Screening COc1ccc(-c2cc(C(F)F)n3ncc(C(=O)Nc4cccc(NC(C)=O)c4)c3n2)cc1 returned U2OS ROS induce 155.1*.
COc1ccc(NC(=O)CSc2nc(C)cc(=O)[nH]2)cc1 was read as U2OS ROS induce 5.0.
For Cc1noc(C)c1NC(=O)Nc1ccc2c(c1)C(=O)N([C@@H](C)CO)C[C@@H](C)[C@@H](CN(C)C(=O)Nc1c(C)noc1C)O2 the results were YB-1 expr inh -0.45 and U2OS ROS induce 1.5.
`Clc1ccc(CSCc2nc3ccccc3[nH]2)cc1` gave U2OS ROS induce -23.4.
`Cc1ccc(Nc2nc(N)nc(CC(=O)CSc3nc4ccccc4s3)n2)cc1` gave U2OS ROS induce 27.5.
For Cc1noc(C)c1NC(=O)N(C)C[C@@H]1Oc2c(NC(=O)Nc3ccc4c(c3)OCO4)cccc2C(=O)N([C@H](C)CO)C[C@@H]1C the results were YB-1 expr inh -0.622 and U2OS ROS induce -4.7.
O=C(CCSc1ccccc1)NCc1ccco1 was read as U2OS ROS induce -5.1.
`COc1ccc(NC(=O)Nc2cccc3c2O[C@H](CN(C)C(=O)Nc2c(C)noc2C)[C@H](C)CN([C@H](C)CO)C3=O)cc1` gave YB-1 expr inh 5.89* and U2OS ROS induce 1.5.
Screening COC(=O)c1[nH]nc2c1C(=O)N(c1ccc(F)cc1)C2=O returned U2OS ROS induce 260.1*.
Screening COc1ccc(NC(=O)N(C)C[C@@H]2Oc3c(cccc3N(C)C)C(=O)N([C@H](C)CO)C[C@H]2C)cc1 returned YB-1 expr inh -0.0457 and U2OS ROS induce -5.3.
Screening COc1cc2c(cc1OC)CN(C(=O)[C@H]1[C@@H]3C(=O)O[C@@H](c4ccccc4)[C@@H](c4ccccc4)N3[C@@H](c3ccccc3OCCO)[C@]13C(=O)Nc1ccc(C#CCCO)cc13)CC2 returned YB-1 expr inh -0.562 and U2OS ROS induce 120.1*.
`O=C(Oc1nc2ccccc2s1)c1ccccc1C(=O)c1ccccc1` gave U2OS ROS induce -2.8.
Screening C[C@@H]1CCCCO[C@@H](CN(C)C(=O)NC2CCCCC2)[C@@H](C)CN([C@H](C)CO)C(=O)c2cc(NS(C)(=O)=O)ccc2O1 returned YB-1 expr inh -0.576 and U2OS ROS induce -9.1.
`CC(=O)N(/C=C1\SC(=S)N(Cc2ccccc2)C1=O)c1ccccc1` gave U2OS ROS induce -9.4.
`Cc1noc(C)c1NC(=O)N(C)C[C@@H]1Oc2ccc(NC(=O)Cn3cnnn3)cc2C(=O)N([C@H](C)CO)C[C@@H]1C` gave YB-1 expr inh 0.19 and U2OS ROS induce -8.9.
For CCOC(=O)c1c(CSc2nc(C)ccc2C#N)oc2ccc(OC(C)=O)cc12 the results were YB-1 expr inh -0.554 and U2OS ROS induce 153.7*.
For Cc1cccc(-n2cnc3cc(C(=O)NCCC4=CCCCC4)ccc32)c1 the results were U2OS ROS induce 63.0.
COc1ccc(CNC(=O)c2cc3c(=O)oc4ccccc4c3s2)cc1 was read as U2OS ROS induce -22.2.
For CCC1(C)CC(CCN2C(=O)c3ccccc3C2=O)(c2ccc(C)cc2)CCO1 (stereo not given) the results were U2OS ROS induce 29.8.
COC(=O)COc1cccc(NC(=O)c2ccc(Br)cc2)c1 was read as U2OS ROS induce 19.7.
For N#Cc1c(OCC(F)(F)F)ccc(S(=O)(=O)N2CCCC2)c1OCC(F)(F)F the results were U2OS ROS induce 5.6.
Screening COc1ccc(NC(=O)CCCOc2ccccc2)cc1 returned U2OS ROS induce -9.8.
`COc1ccc(-c2cc(C)nc(SCC(=O)c3cccc([N+](=O)[O-])c3)n2)cc1` gave U2OS ROS induce 92.2*.
C[C@@H]1CN([C@H](C)CO)C(=O)c2cccc(NC(=O)c3ccc(-c4nccs4)cc3)c2O[C@@H]1CN(C)S(=O)(=O)c1cccs1 was read as YB-1 expr inh -0.656 and U2OS ROS induce 1.5.
C[C@@H]1CN([C@H](C)CO)C(=O)c2cccc(NC(=O)Nc3ccccc3)c2O[C@H]1CN(C)Cc1ccc(Oc2ccccc2)cc1 was read as YB-1 expr inh -0.397 and U2OS ROS induce 21.5.
`CCCCN1Cc2c(n(CC(=O)c3ccc(OC)cc3)c3cc(-c4ccccc4)nn3c2=O)C1=O` gave U2OS ROS induce 170.2*.
Screening Cc1ccc(S(=O)(=O)Nc2ccc3c(c2)C(=O)N([C@H](C)CO)C[C@H](C)[C@@H](CN(C)CC2CCCCC2)OCCCC[C@@H](C)O3)cc1 returned YB-1 expr inh -0.149 and U2OS ROS induce 12.4.
`Cc1noc(C)c1NC(=O)Nc1ccc2c(c1)C(=O)N([C@H](C)CO)C[C@H](C)[C@@H](CN(C)Cc1ccc(Cl)c(Cl)c1)OCCCC[C@@H](C)O2` gave YB-1 expr inh 6.11* and U2OS ROS induce 10.4.
`O=C1NC(=O)N(c2ccccc2F)C(=O)/C1=C/c1cn(CC(=O)N2CCCC2)c2ccccc12` gave U2OS ROS induce 99.6*.
N#Cc1ccc(CSc2nc3ncccc3c(=O)n2Cc2ccccc2)cc1 was read as U2OS ROS induce 13.9.
Screening Cc1cc(C)cc(Oc2c(C(F)(F)F)oc3c(CN4CC(C)OC(C)C4)c(O)ccc3c2=O)c1 (stereo not given) returned U2OS ROS induce -12.0.
CC(C)NS(=O)(=O)Cc1ccccc1 was read as U2OS ROS induce -8.0.
`C[C@@H]1CCCCO[C@@H](CN(C)S(=O)(=O)c2ccccc2)[C@@H](C)CN([C@H](C)CO)C(=O)c2cc(NC(=O)Nc3ccc(C(F)(F)F)cc3)ccc2O1` gave YB-1 expr inh -0.445 and U2OS ROS induce 182.7*.
`COCCOC(=O)N1C(=O)[C@@]2(c3ccccc31)[C@H](c1ccccc1OCCO)N1[C@H](c3ccccc3)[C@H](c3ccccc3)OC(=O)[C@H]1[C@@H]2C(=O)N1CCCCCCC1` gave YB-1 expr inh -0.305 and U2OS ROS induce 103.4*.
`Cc1onc(-c2ccccc2Cl)c1C(=O)OC(c1ccccc1)C(F)(F)F` (stereo not given) gave U2OS ROS induce 7.9.
`COC(=O)CNC(c1ccccc1)c1cc(Br)ccc1N=Cc1ccccc1O` (stereo not given) gave YB-1 expr inh -0.393 and U2OS ROS induce 1.8.
`C[C@@H]1CN([C@H](C)CO)C(=O)Cc2cc(NS(=O)(=O)c3ccc(F)cc3)ccc2O[C@H]1CN(C)Cc1ccc(C(F)(F)F)cc1` gave YB-1 expr inh -0.163 and U2OS ROS induce 207.1*.
For O=C1O[C@H](c2ccccc2)[C@H](c2ccccc2)N2[C@H]1[C@@H](C(=O)N1CCN(c3ncccn3)CC1)[C@]1(C(=O)Nc3ccc(C#CC4(O)CCCCCC4)cc31)[C@H]2c1ccc(OCCO)cc1 the results were YB-1 expr inh -0.0329 and U2OS ROS induce 24.7.

Compound activity (PubChem)
